# Measurements from the supplement of paper PMC6411743.
# ± gives the standard deviation of the averaged measurements. Targets with the largest changes are over-represented here; the source holds about 5,400 in all.
# Compound: Nc1nc2c(ncn2[C@@H]2O[C@H](COP(=O)(O)OP(=O)(O)OP(=O)(O)O)[C@@H](O)[C@H]2O)c(=O)[nH]1 [guanosine triphosphate]
# Experiment: NP40-soluble protein abundance relative to vehicle (solubility fold change) (ratio); higher = more soluble protein in presence of GTP
# Method in brief: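 Across three independent experiments, values are fold changes against the detergent-processed vehicle for each replicate, based on vsn-normalised intensities. The samples were Jurkat crude lysate treated with eight concentrations (0.1 to 10 mM) for 10 min at room temperature and then 3 min at 37 °C. Lysate was solubilised with 0.8% NP40 and benzonase, ultracentrifuged, and the supernatant analysed by TMT-labelled LC-MS/MS.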
# Sequence of UniProt P42696 (P42696 whole entry): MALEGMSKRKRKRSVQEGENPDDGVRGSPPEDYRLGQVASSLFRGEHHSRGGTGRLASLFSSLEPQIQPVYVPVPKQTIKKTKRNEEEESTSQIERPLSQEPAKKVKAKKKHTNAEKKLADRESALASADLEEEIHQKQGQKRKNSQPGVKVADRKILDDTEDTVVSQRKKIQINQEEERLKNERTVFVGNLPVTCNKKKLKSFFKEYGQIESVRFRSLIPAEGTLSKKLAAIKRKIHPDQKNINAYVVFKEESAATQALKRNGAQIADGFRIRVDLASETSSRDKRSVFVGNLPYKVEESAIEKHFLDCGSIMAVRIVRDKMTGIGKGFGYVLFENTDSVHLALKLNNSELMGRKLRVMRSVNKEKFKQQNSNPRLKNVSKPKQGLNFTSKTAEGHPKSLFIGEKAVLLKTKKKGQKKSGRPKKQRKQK
# Sequence of UniProt P36915 (P36915 whole entry): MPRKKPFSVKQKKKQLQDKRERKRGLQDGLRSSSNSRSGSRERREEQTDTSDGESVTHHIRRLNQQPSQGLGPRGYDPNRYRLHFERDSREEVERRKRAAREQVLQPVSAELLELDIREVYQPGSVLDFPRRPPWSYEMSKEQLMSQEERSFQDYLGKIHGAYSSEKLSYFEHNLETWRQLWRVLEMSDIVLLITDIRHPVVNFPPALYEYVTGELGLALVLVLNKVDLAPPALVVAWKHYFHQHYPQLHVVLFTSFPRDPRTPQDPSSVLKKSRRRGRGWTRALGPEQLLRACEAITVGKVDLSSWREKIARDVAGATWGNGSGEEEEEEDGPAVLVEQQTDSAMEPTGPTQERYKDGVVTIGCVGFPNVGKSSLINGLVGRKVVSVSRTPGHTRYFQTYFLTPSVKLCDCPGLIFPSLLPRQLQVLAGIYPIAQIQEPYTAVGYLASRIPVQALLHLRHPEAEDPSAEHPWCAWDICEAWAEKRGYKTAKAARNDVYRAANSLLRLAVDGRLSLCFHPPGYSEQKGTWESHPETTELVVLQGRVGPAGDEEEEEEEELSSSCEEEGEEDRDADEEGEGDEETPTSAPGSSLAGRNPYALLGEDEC
# Sequence of UniProt O43324 (O43324 whole entry): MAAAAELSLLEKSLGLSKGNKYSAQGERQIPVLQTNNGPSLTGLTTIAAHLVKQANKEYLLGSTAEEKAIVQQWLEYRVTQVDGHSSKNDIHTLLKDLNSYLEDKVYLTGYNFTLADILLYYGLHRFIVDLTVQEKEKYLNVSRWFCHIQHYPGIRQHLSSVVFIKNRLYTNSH
# Sequence of UniProt O75822 (O75822 whole entry): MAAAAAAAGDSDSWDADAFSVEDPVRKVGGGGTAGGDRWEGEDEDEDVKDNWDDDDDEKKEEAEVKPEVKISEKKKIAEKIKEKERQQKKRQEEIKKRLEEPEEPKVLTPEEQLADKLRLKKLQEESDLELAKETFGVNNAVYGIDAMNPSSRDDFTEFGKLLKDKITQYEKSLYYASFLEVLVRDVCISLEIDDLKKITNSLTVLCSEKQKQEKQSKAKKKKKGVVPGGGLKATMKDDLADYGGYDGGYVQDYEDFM
# Sequence of UniProt P27144 (P27144 whole entry): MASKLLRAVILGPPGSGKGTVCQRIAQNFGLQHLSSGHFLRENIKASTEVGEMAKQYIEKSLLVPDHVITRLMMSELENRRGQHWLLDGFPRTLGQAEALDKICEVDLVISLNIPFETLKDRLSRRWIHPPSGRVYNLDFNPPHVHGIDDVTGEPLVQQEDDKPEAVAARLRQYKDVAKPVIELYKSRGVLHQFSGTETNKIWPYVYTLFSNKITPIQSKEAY
# Sequence of UniProt O75828 (O75828 whole entry): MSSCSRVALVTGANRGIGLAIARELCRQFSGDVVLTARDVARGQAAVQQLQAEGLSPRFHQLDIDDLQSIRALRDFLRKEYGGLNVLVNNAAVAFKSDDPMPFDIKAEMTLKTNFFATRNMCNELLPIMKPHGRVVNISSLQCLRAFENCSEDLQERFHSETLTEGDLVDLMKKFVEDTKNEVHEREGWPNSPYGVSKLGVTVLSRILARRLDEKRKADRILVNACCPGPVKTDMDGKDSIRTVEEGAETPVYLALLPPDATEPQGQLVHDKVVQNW
# Sequence of UniProt P10515 (P10515 whole entry): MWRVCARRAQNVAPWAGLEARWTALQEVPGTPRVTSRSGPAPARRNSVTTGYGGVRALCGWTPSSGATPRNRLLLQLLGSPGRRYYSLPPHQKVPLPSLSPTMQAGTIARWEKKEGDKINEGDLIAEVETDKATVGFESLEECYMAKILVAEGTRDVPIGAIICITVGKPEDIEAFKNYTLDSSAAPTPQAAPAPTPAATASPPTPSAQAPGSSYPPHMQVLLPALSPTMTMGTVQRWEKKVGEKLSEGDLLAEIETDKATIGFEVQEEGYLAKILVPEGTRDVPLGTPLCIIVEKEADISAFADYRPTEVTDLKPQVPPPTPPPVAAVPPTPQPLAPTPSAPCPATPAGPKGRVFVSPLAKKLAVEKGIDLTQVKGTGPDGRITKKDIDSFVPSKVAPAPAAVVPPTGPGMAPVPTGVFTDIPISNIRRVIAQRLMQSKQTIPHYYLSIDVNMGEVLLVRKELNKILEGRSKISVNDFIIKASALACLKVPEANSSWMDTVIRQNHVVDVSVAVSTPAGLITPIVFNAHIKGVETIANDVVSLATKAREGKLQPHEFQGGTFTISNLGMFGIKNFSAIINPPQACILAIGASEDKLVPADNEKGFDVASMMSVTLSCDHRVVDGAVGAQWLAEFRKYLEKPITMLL
# Sequence of UniProt Q9Y421 (Q9Y421 whole entry, one chain of several): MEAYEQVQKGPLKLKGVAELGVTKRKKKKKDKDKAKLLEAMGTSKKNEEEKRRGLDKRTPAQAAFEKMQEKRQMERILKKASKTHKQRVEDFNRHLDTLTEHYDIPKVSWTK
# Sequence of UniProt O43181 (O43181 whole entry): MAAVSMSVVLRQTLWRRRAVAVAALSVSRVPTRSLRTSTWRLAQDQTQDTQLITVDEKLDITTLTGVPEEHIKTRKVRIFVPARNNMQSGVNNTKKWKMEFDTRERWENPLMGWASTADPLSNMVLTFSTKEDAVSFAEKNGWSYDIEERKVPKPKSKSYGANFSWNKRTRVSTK
# Sequence of UniProt P13051 (P13051 whole entry): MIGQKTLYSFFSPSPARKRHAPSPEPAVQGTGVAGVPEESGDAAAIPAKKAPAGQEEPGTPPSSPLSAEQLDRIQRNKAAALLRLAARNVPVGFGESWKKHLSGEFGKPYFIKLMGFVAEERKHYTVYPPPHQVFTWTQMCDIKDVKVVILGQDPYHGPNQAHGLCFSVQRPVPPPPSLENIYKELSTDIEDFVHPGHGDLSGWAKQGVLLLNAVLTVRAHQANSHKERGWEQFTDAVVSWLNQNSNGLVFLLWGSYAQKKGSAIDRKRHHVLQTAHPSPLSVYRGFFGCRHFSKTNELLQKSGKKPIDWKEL
# Sequence of UniProt P28907 (P28907 whole entry): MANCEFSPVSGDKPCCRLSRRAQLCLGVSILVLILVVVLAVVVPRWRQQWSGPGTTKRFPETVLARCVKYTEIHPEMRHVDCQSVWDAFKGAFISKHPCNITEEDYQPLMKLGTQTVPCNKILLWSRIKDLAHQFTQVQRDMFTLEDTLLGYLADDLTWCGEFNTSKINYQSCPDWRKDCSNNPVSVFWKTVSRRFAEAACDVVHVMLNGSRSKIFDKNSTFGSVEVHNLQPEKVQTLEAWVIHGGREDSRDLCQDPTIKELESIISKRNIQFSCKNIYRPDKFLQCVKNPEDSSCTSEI
# Sequence of UniProt Q9NXW2 (Q9NXW2 whole entry, one chain of several): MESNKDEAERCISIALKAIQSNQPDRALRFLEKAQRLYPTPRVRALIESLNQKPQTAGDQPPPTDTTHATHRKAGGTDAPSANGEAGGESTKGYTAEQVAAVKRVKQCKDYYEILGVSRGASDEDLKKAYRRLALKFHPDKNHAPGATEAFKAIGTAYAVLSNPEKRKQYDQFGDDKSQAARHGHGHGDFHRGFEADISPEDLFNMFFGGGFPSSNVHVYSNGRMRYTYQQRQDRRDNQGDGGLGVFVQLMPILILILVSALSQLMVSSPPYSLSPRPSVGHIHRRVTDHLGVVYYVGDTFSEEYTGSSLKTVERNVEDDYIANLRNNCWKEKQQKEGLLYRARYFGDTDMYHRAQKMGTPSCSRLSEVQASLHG
# Sequence of UniProt Q9BRQ6 (Q9BRQ6 whole entry, one chain of several): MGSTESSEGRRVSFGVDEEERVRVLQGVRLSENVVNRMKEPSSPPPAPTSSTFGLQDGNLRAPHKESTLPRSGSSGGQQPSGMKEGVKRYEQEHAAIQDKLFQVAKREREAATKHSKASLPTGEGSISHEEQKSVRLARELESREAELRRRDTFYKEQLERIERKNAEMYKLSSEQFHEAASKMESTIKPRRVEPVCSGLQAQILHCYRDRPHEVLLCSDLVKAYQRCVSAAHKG
# Sequence of UniProt P10768 (P10768 whole entry): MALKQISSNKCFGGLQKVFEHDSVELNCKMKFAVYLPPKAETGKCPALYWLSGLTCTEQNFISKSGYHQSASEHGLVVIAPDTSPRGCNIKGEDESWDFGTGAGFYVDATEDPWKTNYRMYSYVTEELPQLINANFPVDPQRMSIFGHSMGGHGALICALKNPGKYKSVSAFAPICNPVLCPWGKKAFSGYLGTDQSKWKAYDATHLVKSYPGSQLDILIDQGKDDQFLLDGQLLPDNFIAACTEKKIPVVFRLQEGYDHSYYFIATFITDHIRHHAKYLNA
# Sequence of UniProt P18065 (P18065 whole entry): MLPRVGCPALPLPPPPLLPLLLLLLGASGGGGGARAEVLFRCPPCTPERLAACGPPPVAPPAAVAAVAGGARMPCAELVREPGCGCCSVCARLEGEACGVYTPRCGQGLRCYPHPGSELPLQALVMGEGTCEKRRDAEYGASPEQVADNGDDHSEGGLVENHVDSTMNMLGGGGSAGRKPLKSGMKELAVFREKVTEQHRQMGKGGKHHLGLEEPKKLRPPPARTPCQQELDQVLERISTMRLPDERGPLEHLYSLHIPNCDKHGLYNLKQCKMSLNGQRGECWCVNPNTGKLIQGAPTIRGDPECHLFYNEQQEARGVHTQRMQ
# Sequence of UniProt P05114 (P05114 whole entry): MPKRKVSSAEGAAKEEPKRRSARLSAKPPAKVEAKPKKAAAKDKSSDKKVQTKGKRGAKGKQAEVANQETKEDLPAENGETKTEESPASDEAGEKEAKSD
Target,NP40-soluble protein abundance (concentration: 0.1mM),NP40-soluble protein abundance (concentration: 0.5mM),NP40-soluble protein abundance (concentration: 1mM),NP40-soluble protein abundance (concentration: 2mM),NP40-soluble protein abundance (concentration: 4mM),NP40-soluble protein abundance (concentration: 6mM),NP40-soluble protein abundance (concentration: 8mM),NP40-soluble protein abundance (concentration: 10mM)
LGALS1 (UniProt P09382),0.889 ± 0.036,0.886 ± 0.037,0.885 ± 0.042,0.789 ± 0.055,0.813 ± 0.11,0.822 ± 0.067,0.821 ± 0.03,0.809 ± 0.055
UniProt P51532|P51532-2|P51532-3|P51532-4|P51532-5|Q9HBD4,1.016 ± 0.0073,1.07 ± 0.045,1.1 ± 0.083,1.15 ± 0.13,1.19 ± 0.15,1.2 ± 0.17,1.24 ± 0.23,1.21 ± 0.21
UniProt O75554|O75554-2,1.01 ± 0.045,1.07 ± 0.1,1.08 ± 0.083,1.05 ± 0.12,1.04 ± 0.059,1.09 ± 0.12,1.12 ± 0.072,1.06 ± 0.034
TOMM40 (UniProt O96008),1.01 ± 0.045,1.04 ± 0.031,0.953 ± 0.041,0.967 ± 0.018,0.946 ± 0.043,0.936 ± 0.037,0.939 ± 0.077,0.905 ± 0.061
UniProt P28907,0.92 ± 0.058,0.876 ± 0.075,0.927 ± 0.063,0.902 ± 0.091,0.891 ± 0.088,0.925 ± 0.088,0.895 ± 0.1,0.894 ± 0.058
IGFBP2 (UniProt P18065),0.9 ± 0.042,0.884 ± 0.053,0.983 ± 0.035,0.997 ± 0.043,0.995 ± 0.028,0.934 ± 0.062,1.02 ± 0.054,1.05 ± 0.087
UniProt P11388|P11388-2|P11388-3|P11388-4,1.06 ± 0.054,1.14 ± 0.036,1.2 ± 0.022,1.43 ± 0.052,1.73 ± 0.1,1.94 ± 0.16,2.01 ± 0.18,2.12 ± 0.15
UniProt P23025|F2Z2T2,1.07 ± 0.044,1.08 ± 0.049,1.21 ± 0.054,1.02 ± 0.1,1.05 ± 0.074,1.08 ± 0.14,1.12 ± 0.028,1.08 ± 0.097
UniProt P06729,0.895 ± 0.023,0.902 ± 0.035,0.912 ± 0.02,0.88 ± 0.072,0.852 ± 0.038,0.89 ± 0.053,0.893 ± 0.036,0.903 ± 0.039
PYGB (UniProt P11216),1.11 ± 0.12,1.19 ± 0.21,1.2 ± 0.28,1.45 ± 0.5,1.71 ± 0.63,1.78 ± 0.69,1.75 ± 0.61,1.79 ± 0.67
P0C0S5|Q71UI9 (UniProt Q71UI9+P0C0S5),0.898 ± 0.042,0.919 ± 0.033,1.11 ± 0.065,1.11 ± 0.06,1.12 ± 0.06,1.25 ± 0.094,1.25 ± 0.079,1.57 ± 0.18
H2AFX (UniProt P16104),0.94 ± 0.014,0.955 ± 0.036,1.07 ± 0.068,1.13 ± 0.075,1.2 ± 0.088,1.48 ± 0.16,1.44 ± 0.13,2.26 ± 0.46
KIN (UniProt O60870),0.9988 ± 0.0042,0.993 ± 0.013,0.9497 ± 0.0058,0.929 ± 0.029,0.916 ± 0.021,0.908 ± 0.024,0.9015 ± 0.007,0.885 ± 0.053
RBM34 (UniProt P42696),1.08 ± 0.0039,1.05 ± 0.034,1.14 ± 0.028,1.23 ± 0.065,1.41 ± 0.066,1.57 ± 0.12,1.68 ± 0.12,1.83 ± 0.066
UniProt P13051|P13051-2,0.9724 ± 0.0086,0.946 ± 0.019,0.944 ± 0.073,0.91 ± 0.062,0.886 ± 0.075,0.892 ± 0.07,0.893 ± 0.036,0.863 ± 0.1
UniProt O15260|O15260-2|Q5T8U5,1.13 ± 0.021,1.03 ± 0.05,1.05 ± 0.022,1.01 ± 0.07,1.04 ± 0.074,0.956 ± 0.055,1.03 ± 0.044,0.953 ± 0.03
AK4 (UniProt P27144),0.983 ± 0.072,0.887 ± 0.088,1.03 ± 0.042,1 ± 0.075,1.03 ± 0.11,0.987 ± 0.11,0.975 ± 0.16,0.983 ± 0.11
HMGN2 (UniProt P05204),0.992 ± 0.2,1 ± 0.14,1.31 ± 0.23,1.46 ± 0.35,1.5 ± 0.11,1.89 ± 0.35,1.7 ± 0.41,2.68 ± 0.3
NDUFS4 (UniProt O43181),1 ± 0.029,1.047 ± 0.0028,1.08 ± 0.053,1.12 ± 0.1,1.09 ± 0.12,1.1 ± 0.12,1.14 ± 0.18,1.1 ± 0.15

Target,NP40-soluble protein abundance (concentration: 0.1mM),NP40-soluble protein abundance (concentration: 0.5mM),NP40-soluble protein abundance (concentration: 1mM),NP40-soluble protein abundance (concentration: 2mM),NP40-soluble protein abundance (concentration: 4mM),NP40-soluble protein abundance (concentration: 6mM),NP40-soluble protein abundance (concentration: 8mM),NP40-soluble protein abundance (concentration: 10mM)
DLAT (UniProt P10515),1.11 ± 0.22,1.28 ± 0.39,1.47 ± 0.56,1.85 ± 0.82,2.12 ± 1.1,2.06 ± 1.1,1.98 ± 0.98,1.91 ± 0.99
GNL1 (UniProt P36915),1.05 ± 0.023,1.03 ± 0.019,0.972 ± 0.033,0.95 ± 0.015,0.9647 ± 0.0095,0.944 ± 0.02,0.959 ± 0.045,0.906 ± 0.061
CBR3 (UniProt O75828),1.15 ± 0.032,1.21 ± 0.11,1.11 ± 0.029,1.06 ± 0.082,1.04 ± 0.082,0.936 ± 0.091,1.08 ± 0.22,1.09 ± 0.11
J3KPS0|Q9NXW2|Q9NXW2-2 (UniProt Q9NXW2),1.01 ± 0.065,0.995 ± 0.088,0.984 ± 0.083,0.935 ± 0.064,0.913 ± 0.066,0.918 ± 0.1,0.967 ± 0.082,0.925 ± 0.063
UniProt P00387|P00387-2|P00387-3,1.11 ± 0.13,1.1 ± 0.14,0.945 ± 0.11,0.947 ± 0.15,0.938 ± 0.14,0.925 ± 0.14,0.882 ± 0.1,0.853 ± 0.14
J3QTA6|Q9BRQ6 (UniProt Q9BRQ6),1 ± 0.084,1.01 ± 0.083,1.12 ± 0.14,1.15 ± 0.054,1.15 ± 0.09,1.16 ± 0.062,1.22 ± 0.12,1.26 ± 0.21
RAD21 (UniProt O60216),0.975 ± 0.037,0.991 ± 0.03,1.06 ± 0.023,1.07 ± 0.044,1.09 ± 0.028,1.07 ± 0.038,1.11 ± 0.062,1.12 ± 0.092
ESD (UniProt P10768),0.959 ± 0.015,0.958 ± 0.032,0.924 ± 0.032,0.876 ± 0.025,0.882 ± 0.034,0.897 ± 0.04,0.875 ± 0.044,0.839 ± 0.059
P39880-3|Q13948|Q13948-2|P39880 (UniProt Q13948+P39880),0.948 ± 0.035,0.948 ± 0.058,1.01 ± 0.049,0.978 ± 0.063,1.01 ± 0.054,0.997 ± 0.052,1.03 ± 0.024,1.05 ± 0.063
J3KQL8|Q9BQE5 (UniProt Q9BQE5),0.987 ± 0.019,1.01 ± 0.041,0.984 ± 0.054,0.956 ± 0.058,0.917 ± 0.044,0.982 ± 0.05,0.957 ± 0.045,0.928 ± 0.051
UniProt O94964-2|O94964|O94964-4|X6R3R3,1.05 ± 0.11,0.998 ± 0.13,1.139 ± 0.011,1.07 ± 0.025,1.09 ± 0.047,1.03 ± 0.037,1.12 ± 0.072,0.994 ± 0.041
UniProt O75822|O75822-2,0.856 ± 0.038,0.825 ± 0.074,0.908 ± 0.09,0.954 ± 0.098,1.07 ± 0.17,1.32 ± 0.22,1.4 ± 0.3,1.77 ± 0.39
EEF1E1 (UniProt O43324),1.05 ± 0.28,0.987 ± 0.27,1.24 ± 0.41,1.43 ± 0.46,1.41 ± 0.44,1.39 ± 0.45,1.22 ± 0.39,1.31 ± 0.55
HMGN1 (UniProt P05114),1.26 ± 0.29,1.29 ± 0.33,1.39 ± 0.48,1.52 ± 0.48,1.34 ± 0.34,1.83 ± 0.67,1.66 ± 0.36,1.8 ± 0.33
UniProt O60830|O60830-2|V9GYS0,1.82 ± 0.63,1 ± 0.039,0.957 ± 0.15,1.01 ± 0.13,1 ± 0.11,0.969 ± 0.13,0.942 ± 0.051,0.955 ± 0.045
J3KNZ9 (UniProt Q9HAH7),1.01 ± 0.12,0.933 ± 0.095,0.978 ± 0.056,0.984 ± 0.061,0.971 ± 0.051,1.01 ± 0.05,1.02 ± 0.015,1.01 ± 0.061
H7C0Q6|Q9C037|Q9C037-2|Q9C037-3 (UniProt Q9C037),1.08 ± 0.076,1.037 ± 0.0073,1.03 ± 0.068,0.998 ± 0.052,0.968 ± 0.069,0.981 ± 0.063,0.979 ± 0.07,0.918 ± 0.074
K7EIY1|Q9Y421 (UniProt Q9Y421),1.045 ± 0.0048,0.987 ± 0.15,1.07 ± 0.11,1.14 ± 0.14,1.25 ± 0.12,1.21 ± 0.2,1.24 ± 0.11,1.37 ± 0.088
J3QT87|Q96SW2|Q96SW2-2 (UniProt Q96SW2),1.07 ± 0.084,1.07 ± 0.1,0.979 ± 0.034,1.03 ± 0.12,1.05 ± 0.061,1.04 ± 0.1,0.946 ± 0.047,0.931 ± 0.039
